Test results as given in PubChem BioAssay AID1986 (Sanford-Burnham Center for Chemical Genomics, 2009).
Out of some 290,000 compounds screened, about 890 (0.31%) were called active. The sample holds actives, similar compounds and a random draw of the others, so the mix is not that of the screen. Cut-off read from the data, not from the text of the source: active = inhibition mostly above about 52% (no sharp cut-off); inactive = mostly below about 76%.

Test: cell-free HIV fusion peptide-binding blockers – biochemical, uHTS, fluorescence dequenching, primary screen (AID 1986)
Details: 30 min, stronger effect = higher value
[1] = measured here: repeat confirmation average inhibition, at 18.6 µM

SMILES	inhibition (at 20 µM)	inhibition [1] [%]
Cc1cc[n+](-c2nc3ccccc3nc2[N-]S(=O)(=O)c2ccccc2)cc1	12.1% (inactive)	
O=C(CCCSc1ccccc1)Nc1nc(-c2ccco2)c(-c2ccco2)s1	58.7% (inactive)	2.6
O=C(Cn1cccc1C(=O)c1ccccc1)NCc1ccc2c(c1)OCO2	-0.1% (inactive)	
O=C(NCC1CCCO1)c1ccc(CNS(=O)(=O)c2cccc(Cl)c2)cc1 (centres undefined)	-0.3% (inactive)	
CSC1=NSC2=NC(=O)/C(=C\c3coc4ccccc4c3=O)C(=N)N12	44.5% (inactive)	
O=C1/C(=C\c2ccco2)SC(=S)N1Cc1ccccc1	66% (inactive)	-1.7
O=C(/C=C/c1ccco1)Nc1ccccc1C(=O)O	58.3% (inactive)	24.2
CN(C)c1ccc(/C=N/N(CCC#N)C2=NS(=O)(=O)c3ccccc32)cc1	69.3% (active)	64.2
CNC(=O)c1c(C)[nH]c(=S)c(C#N)c1-c1ccco1	4.3% (inactive)	
CCCc1ccc(Oc2coc3cc(OCC(=O)Nc4ccccc4C)ccc3c2=O)cc1	-2.2% (inactive)	
Oc1cccc2ccc(/C=C/c3ccccc3Br)nc12	0.6% (inactive)	
CC(C)Cc1ccc(CN2CCCC(NC(=O)CCN3CCCO3)C2)cc1 (centres undefined)	-1.9% (inactive)	
Nc1nc2ccccc2[nH]1	-0.4% (inactive)	
CC(C)c1ccc(S(=O)(=O)/N=C2\C=C(NS(=O)(=O)c3ccccc3)C(=O)c3ccccc32)cc1	74.7% (active)	
COc1cc(OC)c(/C=N/n2c(C)nnc2C)c(OC)c1	-1.2% (inactive)	
CCN1CC=C2C(C#N)=C(N)C(C#N)(C#N)C(CCc3ccccc3)C2C1 (centres undefined)	-0.3% (inactive)	
CCCCC1=CC2=CC(=O)C(C)(OC(=O)CCc3ccccc3)C(=O)C2=CO1 (centres undefined)	41.7% (inactive)	
COc1ccc(OC)c(-n2c(=S)[nH]c3cc(C(=O)N4CCC(C(N)=O)CC4)ccc3c2=O)c1	-0.3% (inactive)	
O=C1/C(=C\c2ccc(Br)o2)Cc2ccccc21	21.7% (inactive)	
COc1ccc(N=Cc2cc(Cc3ccccc3Cl)cc([N+](=O)[O-])c2O)cc1OC	69.3% (inactive)	19.7
CN(CC(=O)Nc1ccc(C(N)=O)cc1)CC(=O)Nc1ccccc1Br	0.7% (inactive)	
N=C1/C(=C\c2ccc(SCc3ccco3)o2)C(=O)N=C2SC=NN12	100% (inactive)	7.1
O=C(O)CCCNc1cc(N2CCN(C(=O)c3ccco3)CC2)c2noc3c2c1C(=O)c1ccccc1-3	70% (active)	

SMILES	inhibition (at 20 µM)	inhibition [1] [%]
CN1CC2([N+](=O)[O-])CC=C(OCCO)C([N+](=O)[O-])(C1)C2 (centres undefined)	0.4% (inactive)	
Cc1ccc(N2C(=O)/C(=C\c3ccco3)SC2=S)cc1	71.5% (inactive)	-1.2
COc1ccc(CNc2nc3nc(-c4ccccc4)cc(=O)n3[nH]2)cc1OC	0.4% (inactive)	
Cc1sc2nc(C3CC3)nc(N3CCN(S(=O)(=O)c4ccc(F)cc4)CC3)c2c1C	-0.3% (inactive)	
Cc1cc2nc(/C(C#N)=C\c3ccc(-c4ccccc4C(=O)O)o3)[nH]c2cc1C	135% (inactive)	
CC(/C=C1\SC(=S)N(CC(=O)O)C1=O)=C\c1ccccc1	35.8% (inactive)	
COc1ccc(NC(=S)NC(NC(=O)CCl)C(Cl)(Cl)Cl)c([N+](=O)[O-])c1 (centres undefined)	7.2% (inactive)	
O=C(O)CCCN1C(=O)/C(=C\c2ccc(-c3nc4ccccc4s3)o2)SC1=S	69.3% (active)	
COc1cc([N+](=O)[O-])ccc1N1C(=O)CC(Sc2nccc(C)n2)C1=O (centres undefined)	-1% (inactive)	
COc1cccc(Nc2nc3ccccc3nc2NS(=O)(=O)c2cccs2)c1	69.4% (inactive)	30.8
O=C(/C=C/c1c[nH]c2ccccc12)c1ccccc1	-2.9% (inactive)	
CC(C)n1cc(C(=O)c2ccccc2O)cc(C#N)c1=O	-0.9% (inactive)	
CCCC(C(=O)Nc1ccc2c(C)cc(=O)oc2c1)c1ccccc1 (centres undefined)	0.5% (inactive)	
CCOc1cc(-c2nc(-c3ccncc3)no2)cc(OCC)c1OCC	0.5% (inactive)	
CN(C)c1ncc(/C=C2/C(=O)NC(=S)N(C3CCCCC3)C2=O)cn1	32.3% (inactive)	
O=C(CC1Nc2cccc3cccc(c23)NC1=O)Nc1ccc(F)cc1 (centres undefined)	59.6% (inactive)	-0.8
Cc1ccc(N=C2NC(=O)/C(=C/c3cn(C)c4ccccc34)S2)cc1C	74.7% (active)	73.2
COc1cc(/C=C2\SC(c3ccc(C)cc3)=NC2=O)ccc1O	36.7% (inactive)	
O=C(C[n+]1ccc(C(=O)NCc2ccccc2)cc1)c1ccc(Cl)cc1	1.3% (inactive)	
Cc1ccc(/C=C(\C#N)C(=O)NC(C)C)o1	1.4% (inactive)	
CC(=O)Nc1ccc2c(c1)nc(CCN1CCN(C)CC1)n2C	-1.1% (inactive)	
O=C(O)c1c(Cl)c(Cl)c(Cl)c(Cl)c1C(=O)N1CCOCC1	4.1% (inactive)	
CNc1ccc(Br)cc(C(=O)/C=C/c2ccc(Cl)cc2Cl)c1=O	61.5% (active)	

SMILES	inhibition (at 20 µM)	inhibition [1] [%]
COc1cc2[nH]c(=S)nc(NCCCOC(C)C)c2cc1OC	-2.4% (inactive)	
COc1ccc(OC)c(CN2CCN(S(=O)(=O)c3ccc(NC(C)=O)cc3)CC2)c1	-1.6% (inactive)	
Cc1ccc2c(c1C)NC(C(=O)O)C1CC=CC21 (centres undefined)	43.9% (inactive)	
CC(C)CN1CCC(=O)N(CCN=[N+]=[N-])CC1	-1.2% (inactive)	
CC(C)(C)C(=O)/C=c1\s/c(=C\c2ccc(-c3ccc([N+](=O)[O-])cc3)o2)c(=O)n1CC(=O)NC(N)=O	76.8% (active)	
Cc1cc(OCC(=O)NC(Cc2ccc(Cl)cc2)C(=O)O)c2c(C)cc(=O)oc2c1 (centres undefined)	4.4% (inactive)	
CCOc1ccccc1-c1c2cc(O)c(=O)cc-2oc2cc(O)c(O)cc12	118% (active)	
COc1ccc(OC)c(NC(=O)CN(C)S(=O)(=O)c2ccc3nc(C)sc3c2)c1	-0.6% (inactive)	
Cc1ccc(SCCNCc2ccco2)cc1	0.3% (inactive)	
CN(NC(=O)Nc1ccc(Cl)cc1)c1c(Cl)c(Cl)nn1C	-1.2% (inactive)	
Cc1ccc(S(=O)(=O)NC(=O)c2ccc(-c3ccc(-c4ccccc4)cc3)o2)c(C)c1	52.6% (active)	
N#C/C=C(/N)N1CCN(c2ccc(Cl)c(Cl)c2)CC1	-2.3% (inactive)	
CCN1C(=O)/C(=C\N2CCCc3ccccc32)SC1=S	3.7% (inactive)	
O=C(NN1C(=O)/C(=C/C=C/c2ccccc2)SC1=S)c1ccncc1	16.6% (inactive)	
Cc1ccc(C(=O)C2=C(O)C(=O)N(Cc3ccco3)C2c2cccc(Cl)c2)o1 (centres undefined)	25.7% (inactive)	
O=C(O)c1ccc(-c2nc3ccccc3s2)o1	1.8% (inactive)	
CCCN1C=CC(=C/C=C(\C#N)C(=O)OCC)C=C1	0.7% (inactive)	
COc1cccc(/C=C(\CC(=O)O)c2nc3ccccc3s2)c1	3.6% (inactive)	
CSCc1ccc(C(=O)NC2CC(C)(C)Cc3c2cnn3-c2ccc(F)cc2)o1 (centres undefined)	1.2% (inactive)	
COc1cccc2c(C)c(C(=O)O)[nH]c12	67.9% (active)	
O=[N+]([O-])c1ccc(N2N=C(c3ccccc3)CC2c2ccccc2O)cc1 (centres undefined)	38.9% (inactive)	
COc1cc(OC)c(OC)cc1/C=C1\Oc2cc(OCC(=O)N3Cc4ccccc4C[C@H]3C(=O)O)ccc2C1=O	123% (active)	106
O=c1c2[nH]c3cccc(Cl)c3c2ncn1Cc1ccncc1	0.2% (inactive)	

SMILES	inhibition (at 20 µM)	inhibition [1] [%]
O=C(Nc1sc2c(c1C(=O)O)CCC2)c1ccc(F)cc1	6.4% (inactive)	
O=C(COC(=O)c1ccc(S(=O)(=O)N2CCOCC2)cc1)NC1CCCC1	0.3% (inactive)	
O=C(Cn1c(=O)oc2cc(S(=O)(=O)N3CCCC3)ccc21)N1CCN(C2CCCCC2)CC1	0% (inactive)	
Cc1cc(-n2c(C)cc(C(=O)CSc3ccc4c(c3)OCCO4)c2C)no1	2.6% (inactive)	
CC1=NN(C(=O)c2ccccc2C)C(O)(c2ccc(Cl)cc2)C1 (centres undefined)	-2.2% (inactive)	
CN1CC=C2C(C#N)=C(N)C(C#N)(C#N)C(Cc3ccccc3)C2C1 (centres undefined)	52.9% (active)	
O=C(CCCN1C(=O)/C(=C/c2ccccc2)SC1=S)Nc1ccc(C(=O)O)c(O)c1	60.7% (inactive)	40.5
O=C(O)CC(c1cccc(C(F)(F)F)c1)N1CCS(=O)(=O)CC1 (centres undefined)	0.6% (inactive)	
Cc1ccc(S(=O)(=O)Nc2ccccc2C(=O)Nc2nc(-c3ccc(F)cc3)cs2)cc1	65.5% (active)	
Cc1ccc(S(=O)(=O)/N=C2/NC(=O)/C(=C\c3cc(Br)cc(Br)c3O)S2)cc1	94.7% (active)	132
CN(C)C(=O)CSc1nnc(Cc2ccccc2)n1CC1CCCO1 (centres undefined)	-1.3% (inactive)	
Cc1nc(NC2CCCCC2)c2nnn(Cc3ccccc3Cl)c2n1	0.5% (inactive)	
COc1ccccc1NC(=S)N=Nc1c(O)[nH]c2ccc(Br)cc12	-1.3% (inactive)	
Cc1cc2c(ncn2Cc2ccccc2)c(NS(C)(=O)=O)c1C	-1% (inactive)	
O=C(O)CN1C(=O)/C(=C/c2ccc(N3CCCCC3)o2)SC1=S	7.4% (inactive)	
O=C(O)c1cccc(-n2c(O)c(C=C3N=c4ccccc4=N3)sc2=S)c1	32.8% (inactive)	
O=C(Nc1ccc2nc(-c3ccco3)c(-c3ccco3)nc2c1)N1CCCCCC1	55.6% (inactive)	19.7
CSc1nc(=O)n2cccc(C)c2n1	3.1% (inactive)	
N#Cc1ccc2ccn(CC(=O)NCc3ccccc3)c2c1	-1.6% (inactive)	
CCCN1C(=O)/C(=C/c2c(NCCCOC(C)C)nc3c(C)cccn3c2=O)SC1=S	1.8% (inactive)	
CCOC1OC2C(CO)OC(n3cnc4c(N)ncnc43)C2O1 (centres undefined)	1.6% (inactive)	
